Experiment [1] addresses T1, Serine/threonine-protein kinase 17A (Homo sapiens) (UniProt Q9UEE5).
T1 sequence (whole entry): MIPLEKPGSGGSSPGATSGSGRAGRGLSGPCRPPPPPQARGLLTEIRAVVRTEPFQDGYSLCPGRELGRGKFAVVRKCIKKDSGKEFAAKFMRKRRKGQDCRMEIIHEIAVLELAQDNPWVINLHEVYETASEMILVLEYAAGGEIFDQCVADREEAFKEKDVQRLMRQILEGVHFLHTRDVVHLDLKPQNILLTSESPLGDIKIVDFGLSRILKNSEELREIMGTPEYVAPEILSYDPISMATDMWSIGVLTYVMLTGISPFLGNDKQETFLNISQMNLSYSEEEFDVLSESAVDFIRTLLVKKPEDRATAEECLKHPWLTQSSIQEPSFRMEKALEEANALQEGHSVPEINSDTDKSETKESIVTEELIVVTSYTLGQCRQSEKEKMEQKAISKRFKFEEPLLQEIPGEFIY
As to conditions: at 10 µM.

Experiment [2] concerns the target T2, Ephrin type-A receptor 1 (Homo sapiens) (UniProt P21709).
T2 sequence (whole entry): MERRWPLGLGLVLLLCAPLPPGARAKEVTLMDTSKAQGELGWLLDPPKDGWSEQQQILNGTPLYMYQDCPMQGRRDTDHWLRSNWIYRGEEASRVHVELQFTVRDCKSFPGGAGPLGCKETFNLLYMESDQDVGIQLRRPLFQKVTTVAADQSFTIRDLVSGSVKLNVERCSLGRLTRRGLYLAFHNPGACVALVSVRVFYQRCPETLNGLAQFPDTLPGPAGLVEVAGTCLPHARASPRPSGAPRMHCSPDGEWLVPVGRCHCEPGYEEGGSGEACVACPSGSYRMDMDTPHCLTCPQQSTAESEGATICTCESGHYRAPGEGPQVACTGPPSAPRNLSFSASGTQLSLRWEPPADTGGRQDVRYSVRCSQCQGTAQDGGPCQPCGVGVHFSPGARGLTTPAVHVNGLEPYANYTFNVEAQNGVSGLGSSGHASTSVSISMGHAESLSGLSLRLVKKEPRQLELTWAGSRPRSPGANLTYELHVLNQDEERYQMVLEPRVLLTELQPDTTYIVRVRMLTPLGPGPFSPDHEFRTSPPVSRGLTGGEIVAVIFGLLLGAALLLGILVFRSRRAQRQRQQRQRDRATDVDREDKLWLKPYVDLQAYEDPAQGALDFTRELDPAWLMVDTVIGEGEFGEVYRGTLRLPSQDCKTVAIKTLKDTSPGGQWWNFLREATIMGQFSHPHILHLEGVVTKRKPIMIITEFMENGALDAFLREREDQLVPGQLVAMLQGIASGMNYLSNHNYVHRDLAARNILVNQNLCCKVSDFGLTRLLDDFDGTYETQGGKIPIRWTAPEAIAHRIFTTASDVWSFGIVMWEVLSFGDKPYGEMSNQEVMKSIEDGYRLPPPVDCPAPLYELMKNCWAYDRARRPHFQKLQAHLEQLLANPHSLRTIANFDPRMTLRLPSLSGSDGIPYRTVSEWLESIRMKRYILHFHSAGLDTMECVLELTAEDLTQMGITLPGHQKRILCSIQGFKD
The conditions noted are these: at 1 µM.

In experiment [3] the target is T2, Ephrin type-A receptor 1 (Homo sapiens). The conditions noted are these: at 10 µM.
Experiment [4] addresses Ephrin type-A receptor 2 (Homo sapiens) (UniProt P29317). The conditions noted are these: at 1 µM.
Experiment [5] has the same target. The conditions noted are these: at 10 µM.
In experiment [6] the target is T3, Ephrin type-A receptor 3 (Homo sapiens) (UniProt P29320).
T3 sequence (whole entry): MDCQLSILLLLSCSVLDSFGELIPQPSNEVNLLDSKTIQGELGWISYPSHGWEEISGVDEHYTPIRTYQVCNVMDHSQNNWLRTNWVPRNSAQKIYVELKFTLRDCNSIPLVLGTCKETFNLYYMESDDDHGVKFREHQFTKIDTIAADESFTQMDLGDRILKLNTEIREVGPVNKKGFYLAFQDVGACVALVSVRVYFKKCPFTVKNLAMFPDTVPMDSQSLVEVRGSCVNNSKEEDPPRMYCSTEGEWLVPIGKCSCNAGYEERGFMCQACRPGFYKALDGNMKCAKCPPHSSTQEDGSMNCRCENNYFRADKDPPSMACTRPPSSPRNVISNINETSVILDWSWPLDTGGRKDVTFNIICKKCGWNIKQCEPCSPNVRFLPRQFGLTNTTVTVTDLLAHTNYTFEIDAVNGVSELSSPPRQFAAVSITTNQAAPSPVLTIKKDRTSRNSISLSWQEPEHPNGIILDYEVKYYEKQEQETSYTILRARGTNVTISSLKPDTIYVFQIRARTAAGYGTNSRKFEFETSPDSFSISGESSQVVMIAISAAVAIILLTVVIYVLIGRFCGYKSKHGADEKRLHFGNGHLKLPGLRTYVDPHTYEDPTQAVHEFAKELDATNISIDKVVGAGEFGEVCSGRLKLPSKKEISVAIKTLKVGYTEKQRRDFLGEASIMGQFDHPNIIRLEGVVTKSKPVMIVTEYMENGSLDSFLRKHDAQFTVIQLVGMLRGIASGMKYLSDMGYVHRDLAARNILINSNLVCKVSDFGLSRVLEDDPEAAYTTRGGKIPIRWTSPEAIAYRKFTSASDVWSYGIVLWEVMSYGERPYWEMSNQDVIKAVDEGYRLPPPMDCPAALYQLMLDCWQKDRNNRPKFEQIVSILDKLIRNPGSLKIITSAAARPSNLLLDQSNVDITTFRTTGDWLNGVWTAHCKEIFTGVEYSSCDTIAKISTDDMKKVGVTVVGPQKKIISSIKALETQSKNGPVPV
As to conditions: at 1 µM.

The target of experiment [7] is T3, Ephrin type-A receptor 3 (Homo sapiens). The conditions noted are these: at 10 µM.
The target in experiment [8] is Ephrin type-A receptor 4 (Homo sapiens) (UniProt P54764). As to conditions: at 1 µM.
The target is the same in experiment [9]. As to conditions: at 10 µM.
Experiment [10] concerns the target Ephrin type-A receptor 5 (Homo sapiens) (UniProt P54756). As to conditions: at 1 µM.
Experiment [11] has the same target. The conditions noted are these: at 10 µM.
In experiment [12] the target is Ephrin type-A receptor 7 (Homo sapiens) (UniProt Q15375). The conditions noted are these: at 1 µM.
For experiment [13] the target is unchanged. As to conditions: at 10 µM.
Experiment [14] deals with T4, Ephrin type-A receptor 8 (Homo sapiens) (UniProt P29322).
T4 sequence (whole entry): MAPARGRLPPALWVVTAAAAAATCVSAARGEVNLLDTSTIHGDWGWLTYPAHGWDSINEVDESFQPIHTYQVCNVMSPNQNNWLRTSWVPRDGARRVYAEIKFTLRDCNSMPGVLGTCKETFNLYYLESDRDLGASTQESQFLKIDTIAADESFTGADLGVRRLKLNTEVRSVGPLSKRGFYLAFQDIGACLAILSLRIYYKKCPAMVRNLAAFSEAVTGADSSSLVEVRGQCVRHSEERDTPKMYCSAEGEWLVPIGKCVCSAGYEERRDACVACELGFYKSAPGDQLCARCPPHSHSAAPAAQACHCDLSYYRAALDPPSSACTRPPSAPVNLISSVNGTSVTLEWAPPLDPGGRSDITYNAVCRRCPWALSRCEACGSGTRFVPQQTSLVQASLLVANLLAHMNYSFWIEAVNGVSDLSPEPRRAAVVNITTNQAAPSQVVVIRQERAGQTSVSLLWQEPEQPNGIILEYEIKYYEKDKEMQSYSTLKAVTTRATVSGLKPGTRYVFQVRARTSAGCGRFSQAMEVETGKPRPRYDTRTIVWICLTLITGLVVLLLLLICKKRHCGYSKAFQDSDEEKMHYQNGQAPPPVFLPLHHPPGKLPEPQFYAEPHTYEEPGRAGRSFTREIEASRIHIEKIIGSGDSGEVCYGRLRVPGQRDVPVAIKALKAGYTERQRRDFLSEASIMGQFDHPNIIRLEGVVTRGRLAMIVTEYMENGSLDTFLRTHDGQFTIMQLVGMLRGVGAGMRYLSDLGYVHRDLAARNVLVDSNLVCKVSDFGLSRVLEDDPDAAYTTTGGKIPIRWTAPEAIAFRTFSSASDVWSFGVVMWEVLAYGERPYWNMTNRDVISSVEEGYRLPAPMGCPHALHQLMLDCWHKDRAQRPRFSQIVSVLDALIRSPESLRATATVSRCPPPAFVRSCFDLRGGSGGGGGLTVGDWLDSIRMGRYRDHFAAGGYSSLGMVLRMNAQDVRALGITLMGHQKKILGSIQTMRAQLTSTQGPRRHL
As to conditions: at 1 µM.

Experiment [15] addresses T4, Ephrin type-A receptor 8 (Homo sapiens). The conditions noted are these: at 10 µM.
Experiment [16] addresses T5, Ephrin type-B receptor 1 (Homo sapiens) (UniProt P54762).
T5 sequence (whole entry): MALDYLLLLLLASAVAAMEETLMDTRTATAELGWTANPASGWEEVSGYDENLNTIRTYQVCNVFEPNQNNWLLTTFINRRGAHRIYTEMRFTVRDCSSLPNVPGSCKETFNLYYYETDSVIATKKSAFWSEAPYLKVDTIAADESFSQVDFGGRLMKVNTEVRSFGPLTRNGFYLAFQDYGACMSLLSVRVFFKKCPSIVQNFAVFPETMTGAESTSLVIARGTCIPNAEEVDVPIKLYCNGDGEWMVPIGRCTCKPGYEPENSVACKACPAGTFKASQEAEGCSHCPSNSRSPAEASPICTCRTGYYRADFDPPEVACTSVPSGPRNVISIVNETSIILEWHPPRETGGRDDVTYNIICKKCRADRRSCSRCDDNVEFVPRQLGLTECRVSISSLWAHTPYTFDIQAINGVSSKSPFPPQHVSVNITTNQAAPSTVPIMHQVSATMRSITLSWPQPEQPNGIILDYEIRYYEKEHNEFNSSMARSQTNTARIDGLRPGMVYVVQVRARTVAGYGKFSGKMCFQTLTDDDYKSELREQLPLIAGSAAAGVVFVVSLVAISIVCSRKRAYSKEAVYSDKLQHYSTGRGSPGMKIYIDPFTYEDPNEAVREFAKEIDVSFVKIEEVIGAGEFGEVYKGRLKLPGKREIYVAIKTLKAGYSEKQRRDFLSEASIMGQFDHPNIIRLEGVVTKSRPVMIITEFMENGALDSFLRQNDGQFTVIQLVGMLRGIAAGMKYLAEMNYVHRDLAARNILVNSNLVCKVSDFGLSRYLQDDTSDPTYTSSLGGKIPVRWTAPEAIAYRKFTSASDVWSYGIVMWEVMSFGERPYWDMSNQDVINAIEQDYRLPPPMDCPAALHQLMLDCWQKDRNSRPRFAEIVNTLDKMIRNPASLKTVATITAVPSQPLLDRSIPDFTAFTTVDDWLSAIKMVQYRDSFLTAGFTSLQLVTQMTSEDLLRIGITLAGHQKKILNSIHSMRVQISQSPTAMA
The conditions noted are these: at 1 µM.

Experiment [17] deals with T6, Dual specificity tyrosine-phosphorylation-regulated kinase 2 (Homo sapiens) (UniProt Q92630).
T6 sequence (whole entry): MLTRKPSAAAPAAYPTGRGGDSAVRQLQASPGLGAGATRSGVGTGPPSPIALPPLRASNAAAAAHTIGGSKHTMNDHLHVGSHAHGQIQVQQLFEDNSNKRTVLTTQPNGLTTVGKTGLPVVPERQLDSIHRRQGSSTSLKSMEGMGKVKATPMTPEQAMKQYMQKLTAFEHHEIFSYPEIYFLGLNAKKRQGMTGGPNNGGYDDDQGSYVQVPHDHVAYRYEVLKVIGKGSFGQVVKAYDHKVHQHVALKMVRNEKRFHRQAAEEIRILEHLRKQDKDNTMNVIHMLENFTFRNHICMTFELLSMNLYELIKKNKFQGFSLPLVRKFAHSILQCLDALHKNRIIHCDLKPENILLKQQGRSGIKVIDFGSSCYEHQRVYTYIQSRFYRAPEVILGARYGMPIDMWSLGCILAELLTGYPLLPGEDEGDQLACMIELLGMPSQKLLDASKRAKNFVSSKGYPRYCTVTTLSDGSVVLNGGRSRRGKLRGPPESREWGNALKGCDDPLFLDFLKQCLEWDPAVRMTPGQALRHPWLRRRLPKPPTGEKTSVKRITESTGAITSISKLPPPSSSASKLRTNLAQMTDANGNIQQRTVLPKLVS
The conditions noted are these: at 1 µM.

Experiment [18] concerns the target T6, Dual specificity tyrosine-phosphorylation-regulated kinase 2 (Homo sapiens). As to conditions: at 10 µM.
Experiment [19] deals with Epidermal growth factor receptor (Homo sapiens) (UniProt P00533). The conditions noted are these: at 1 µM.

Ephrin type-A receptor 5 (Homo sapiens), sequence (P54756 whole entry): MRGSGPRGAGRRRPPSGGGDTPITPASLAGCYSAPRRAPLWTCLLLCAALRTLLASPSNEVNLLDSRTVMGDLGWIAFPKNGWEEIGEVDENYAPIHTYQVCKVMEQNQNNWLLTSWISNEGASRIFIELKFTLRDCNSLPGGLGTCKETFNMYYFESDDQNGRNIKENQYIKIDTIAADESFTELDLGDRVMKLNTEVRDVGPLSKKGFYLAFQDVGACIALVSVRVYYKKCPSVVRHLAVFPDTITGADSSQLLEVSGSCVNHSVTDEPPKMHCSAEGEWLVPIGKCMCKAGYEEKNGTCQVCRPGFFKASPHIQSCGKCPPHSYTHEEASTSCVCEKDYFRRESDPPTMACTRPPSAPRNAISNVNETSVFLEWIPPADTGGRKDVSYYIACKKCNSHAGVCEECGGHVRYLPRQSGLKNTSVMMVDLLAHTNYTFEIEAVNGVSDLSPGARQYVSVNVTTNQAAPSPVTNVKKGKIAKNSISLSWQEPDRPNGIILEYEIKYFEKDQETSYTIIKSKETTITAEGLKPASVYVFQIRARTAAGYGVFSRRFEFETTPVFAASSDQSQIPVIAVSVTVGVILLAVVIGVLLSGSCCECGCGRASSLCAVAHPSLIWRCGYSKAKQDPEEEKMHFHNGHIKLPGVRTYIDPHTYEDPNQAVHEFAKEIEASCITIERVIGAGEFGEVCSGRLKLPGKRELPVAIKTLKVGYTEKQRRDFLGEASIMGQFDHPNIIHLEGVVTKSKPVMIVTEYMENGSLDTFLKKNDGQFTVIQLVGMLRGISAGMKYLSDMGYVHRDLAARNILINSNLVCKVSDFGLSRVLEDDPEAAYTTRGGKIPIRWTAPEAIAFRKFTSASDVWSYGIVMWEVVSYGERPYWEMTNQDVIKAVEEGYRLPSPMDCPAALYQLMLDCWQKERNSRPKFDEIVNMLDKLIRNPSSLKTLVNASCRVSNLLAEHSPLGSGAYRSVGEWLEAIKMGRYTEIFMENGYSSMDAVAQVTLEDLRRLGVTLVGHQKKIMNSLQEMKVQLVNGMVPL
Ephrin type-A receptor 4 (Homo sapiens), sequence (P54764 whole entry): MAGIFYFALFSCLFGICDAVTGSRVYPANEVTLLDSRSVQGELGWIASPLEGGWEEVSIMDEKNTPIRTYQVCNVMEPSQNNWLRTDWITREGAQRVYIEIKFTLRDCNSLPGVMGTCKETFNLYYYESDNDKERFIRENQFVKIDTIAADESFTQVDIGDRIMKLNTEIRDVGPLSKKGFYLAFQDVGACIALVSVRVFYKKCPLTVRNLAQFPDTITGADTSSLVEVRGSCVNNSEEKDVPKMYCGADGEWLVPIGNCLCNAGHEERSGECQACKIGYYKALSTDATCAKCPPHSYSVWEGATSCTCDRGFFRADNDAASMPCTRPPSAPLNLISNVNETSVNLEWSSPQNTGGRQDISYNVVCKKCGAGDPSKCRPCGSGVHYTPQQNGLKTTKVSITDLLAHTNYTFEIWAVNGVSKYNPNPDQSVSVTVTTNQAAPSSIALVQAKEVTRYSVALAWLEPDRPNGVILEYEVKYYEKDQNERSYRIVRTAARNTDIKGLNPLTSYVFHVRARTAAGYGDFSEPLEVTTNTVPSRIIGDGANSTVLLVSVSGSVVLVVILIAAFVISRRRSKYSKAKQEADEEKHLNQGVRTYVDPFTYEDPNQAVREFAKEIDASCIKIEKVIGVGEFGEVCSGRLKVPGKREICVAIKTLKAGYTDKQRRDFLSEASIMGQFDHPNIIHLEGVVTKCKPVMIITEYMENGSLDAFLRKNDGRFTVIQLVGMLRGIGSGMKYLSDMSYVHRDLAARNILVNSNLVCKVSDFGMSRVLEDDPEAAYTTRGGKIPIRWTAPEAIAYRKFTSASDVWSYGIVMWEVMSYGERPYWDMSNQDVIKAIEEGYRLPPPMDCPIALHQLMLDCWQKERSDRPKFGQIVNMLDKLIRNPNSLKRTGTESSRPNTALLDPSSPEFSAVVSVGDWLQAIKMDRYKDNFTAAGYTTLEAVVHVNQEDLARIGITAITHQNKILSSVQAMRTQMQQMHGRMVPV
Ephrin type-A receptor 7 (Homo sapiens), sequence (Q15375 28-998 limits assumed): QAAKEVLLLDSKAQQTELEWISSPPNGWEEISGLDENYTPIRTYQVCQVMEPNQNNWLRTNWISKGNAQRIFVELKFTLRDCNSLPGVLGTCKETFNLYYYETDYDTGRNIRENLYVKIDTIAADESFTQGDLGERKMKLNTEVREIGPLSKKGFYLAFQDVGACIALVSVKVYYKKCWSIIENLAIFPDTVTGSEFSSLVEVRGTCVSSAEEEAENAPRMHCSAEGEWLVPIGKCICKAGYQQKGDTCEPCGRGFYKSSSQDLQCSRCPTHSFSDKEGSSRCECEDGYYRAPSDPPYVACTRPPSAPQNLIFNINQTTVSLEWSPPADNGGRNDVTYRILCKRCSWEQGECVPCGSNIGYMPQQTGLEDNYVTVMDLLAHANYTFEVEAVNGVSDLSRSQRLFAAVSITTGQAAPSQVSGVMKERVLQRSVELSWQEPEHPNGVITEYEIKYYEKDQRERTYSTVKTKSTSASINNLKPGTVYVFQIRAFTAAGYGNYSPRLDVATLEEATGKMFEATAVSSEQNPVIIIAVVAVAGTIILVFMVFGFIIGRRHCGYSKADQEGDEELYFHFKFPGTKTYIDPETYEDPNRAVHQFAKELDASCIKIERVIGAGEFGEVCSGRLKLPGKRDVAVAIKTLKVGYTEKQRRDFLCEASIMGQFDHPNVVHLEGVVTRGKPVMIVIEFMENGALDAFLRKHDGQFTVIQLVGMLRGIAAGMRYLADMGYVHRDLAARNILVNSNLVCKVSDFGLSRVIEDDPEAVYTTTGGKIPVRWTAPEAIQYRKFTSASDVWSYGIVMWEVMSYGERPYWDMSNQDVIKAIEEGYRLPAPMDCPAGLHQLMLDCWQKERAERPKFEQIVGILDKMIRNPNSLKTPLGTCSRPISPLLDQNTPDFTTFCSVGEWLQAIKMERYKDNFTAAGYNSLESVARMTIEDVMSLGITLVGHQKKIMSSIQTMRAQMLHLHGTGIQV
Ephrin type-A receptor 2 (Homo sapiens), sequence (P29317 whole entry): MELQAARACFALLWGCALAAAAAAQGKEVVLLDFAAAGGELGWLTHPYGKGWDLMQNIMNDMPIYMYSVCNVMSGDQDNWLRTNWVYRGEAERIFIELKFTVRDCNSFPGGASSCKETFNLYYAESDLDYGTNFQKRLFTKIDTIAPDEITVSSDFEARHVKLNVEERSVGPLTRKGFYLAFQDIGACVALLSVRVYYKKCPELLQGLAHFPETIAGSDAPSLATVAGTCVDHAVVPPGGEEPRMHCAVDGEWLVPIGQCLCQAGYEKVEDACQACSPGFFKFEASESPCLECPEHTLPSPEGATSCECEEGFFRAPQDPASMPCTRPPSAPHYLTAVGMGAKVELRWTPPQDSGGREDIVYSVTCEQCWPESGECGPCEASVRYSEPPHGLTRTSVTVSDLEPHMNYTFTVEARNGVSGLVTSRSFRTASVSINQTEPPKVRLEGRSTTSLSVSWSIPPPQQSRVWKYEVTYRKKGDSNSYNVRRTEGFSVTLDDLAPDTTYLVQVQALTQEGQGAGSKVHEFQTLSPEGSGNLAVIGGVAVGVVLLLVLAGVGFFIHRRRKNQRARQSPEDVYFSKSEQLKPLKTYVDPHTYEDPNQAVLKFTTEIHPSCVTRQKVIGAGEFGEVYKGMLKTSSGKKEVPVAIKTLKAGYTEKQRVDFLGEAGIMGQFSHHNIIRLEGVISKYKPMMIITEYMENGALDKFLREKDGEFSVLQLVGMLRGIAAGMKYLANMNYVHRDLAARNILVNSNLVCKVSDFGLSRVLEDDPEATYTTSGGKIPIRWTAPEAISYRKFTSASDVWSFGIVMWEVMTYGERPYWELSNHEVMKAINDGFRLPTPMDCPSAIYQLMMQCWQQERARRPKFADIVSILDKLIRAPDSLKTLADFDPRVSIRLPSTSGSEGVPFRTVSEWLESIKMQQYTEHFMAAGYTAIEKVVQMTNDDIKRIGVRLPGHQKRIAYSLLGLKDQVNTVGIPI

Regarding `NC(=O)Nc1sc(-c2ccc(F)cc2)cc1C(N)=O`, the residual activity (commonly the signal under treatment as a percentage of the control signal) in experiment [1] stood at 39%; in experiment [2], 9%; in experiment [3], 6%; in [4], 32%; in [5] it was 4%; in experiment [6], 80%. Further, the residual activity in experiment [7] was 33%; in [8] it was 93%; in experiment [9], 43%; in experiment [10] it was 90%; in experiment [11], 28%; in experiment [12] it was 74%. For the same molecule, the residual activity in [13] worked out at 25%; in experiment [14], 84%; in experiment [15], 54%; in [16] it was 11%.

As for `CC(C)N(CCC(=O)c1ccc2ccccc2c1)Cc1ccccc1`, the residual activity in [2] is 75%; in experiment [3], 85%; in experiment [7], 85%.

Take `N#C/C(=C\c1ccc(O)c(O)c1)C(=O)NCc1ccccc1`: the residual activity is 87% in experiment [17]; 73% in experiment [18]; 125% in [19]; 101% in experiment [5]; 101% in [10]; 104% in experiment [12]. Moreover, the residual activity in experiment [13] amounted to 85%.

Take `CC(C)[C@H](CO)Nc1nc(Nc2cc(N)cc(Cl)c2)c2ncn(C(C)C)c2n1`: the residual activity in experiment [17] was found to be 94%; in [18] it was 74%; in [2], 95%; in experiment [3] it was 11%; in experiment [4], 88%; in experiment [5], 29%. Further, the residual activity in experiment [6] was found to be 93%; in experiment [7], 52%; in experiment [9] it was 63%; in experiment [10] it was 86%; in experiment [11] it was 23%; in experiment [14], 93%. The residual activity in experiment [15] was determined as 59%.

The record behind these values is ChEMBL document CHEMBL2218924, “A broad activity screen in support of a chemogenomic map for kinase signalling research and drug discovery” (Biochem J, 2013).
